# Laboratory results published in PubChem BioAssay (EPA / NIEHS).
# Active and inactive are the calls of the source. Rule for the calls: active = hit-call score of the fitted dose curve at least 0.9, where 1 is the maximum; inactive = score below 0.9.
# Read-out: Bcl-2 (BAX) gene, BAX (gene 581)
# Test: LTEA_HepaRG_BAX: Life Technologies and Expression Analysis (LTEA) Assay for Bcl-2 (BAX) gene using HepaRG (AID 2283470)
# Conditions: mRNA level, 48 h; actives raise or lower the signal
# In short: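 Differentiated human HepaRG cells, plated 48 h then switched to serum-free induction medium, were exposed 48 h to 8 half-log concentrations up to 100 uM in 0.5% DMSO; BAX mRNA measured by qRT-PCR, normalized to ACTB, GAPDH, POLR2A.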
Structure (SMILES),outcome,AC50
Nc1cnn(-c2ccccc2)c(=O)c1Cl,inactive,–
N#Cc1c(Cl)cccc1Cl,inactive,–
CCN(CC)C(=O)C(C)Oc1cccc2ccccc12 (configuration not stated),inactive,–
CC1(C)C(C(=O)OC(C#N)c2cccc(Oc3ccccc3)c2)C1(C)C (configuration not stated),inactive,–
CC(C)Nc1nc(Cl)nc(NC(C)C)n1,inactive,–
N#Cc1c[nH]cc1-c1cccc2c1OC(F)(F)O2,–,23.3 µM (active)
Cn1c(-c2ccccc2)cc(-c2ccccc2)[n+]1C,inactive,–
CCCN(CC)CC1COC2(CCC(C(C)(C)C)CC2)O1 (configuration not stated),inactive,–
CCNP(=S)(OC)O/C(C)=C/C(=O)OC(C)C (configuration not stated),inactive,–
CS(=O)(=O)c1ccc(C(=O)C2C(=O)CCCC2=O)c([N+](=O)[O-])c1,inactive,–
COP(=S)(OC)Oc1ccc([N+](=O)[O-])c(C)c1,inactive,–
COC(=O)NC(=S)Nc1ccccc1NC(=S)NC(=O)OC,inactive,–
COc1cc(Cl)c(OC)cc1Cl,inactive,–
CC(C)(C)C(=O)C(Oc1ccc(Cl)cc1)n1cncn1 (configuration not stated),inactive,–
CCCCOCN(C(=O)CCl)c1c(CC)cccc1CC,inactive,–

# Read-out: adenosine kinase (ADK) gene, ADK (gene 132)
# Test: LTEA_HepaRG_ADK: Life Technologies and Expression Analysis (LTEA) Assay for adenosine kinase (ADK) gene using HepaRG (AID 2283471)
# Conditions: mRNA level, 48 h; actives raise or lower the signal
# In short: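 Read-out is ADK transcript level measured by qRT-PCR and normalised to three housekeeping genes. Cells are human HepaRG, dosed for 48 h at up to 100 uM in 0.5% DMSO. Gain or loss of signal is fitted against DMSO controls.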
Structure (SMILES),outcome,AC50
CCCCC(O)(Cn1cncn1)c1ccc(Cl)cc1Cl (configuration not stated),inactive,–
CC(C)N1C(=O)c2ccccc2NS1(=O)=O,inactive,–
O=C(Nc1ccccc1-c1ccc(Cl)cc1)c1cccnc1Cl,inactive,–
N#CN=C1SCCN1Cc1ccc(Cl)nc1,inactive,–
CCNC(=O)NC(=O)C(C#N)=NOC,inactive,–
Cc1c(COC(=O)[C@@H]2[C@H](/C=C(\Cl)C(F)(F)F)C2(C)C)cccc1-c1ccccc1,inactive,–
C=C(C)CN(CC)c1c([N+](=O)[O-])cc(C(F)(F)F)cc1[N+](=O)[O-],inactive,–
CC(C)C1(C)N=C(c2ncccc2C(=O)O)NC1=O (configuration not stated),inactive,–
CCCC(=NOCC)C1=C(O)CC(CC(C)SCC)CC1=O (configuration not stated),inactive,–
O=C1C2CC=CCC2C(=O)N1SC(Cl)(Cl)Cl (configuration not stated),inactive,–
COCc1cnc(C2=NC(C)(C(C)C)C(=O)N2)c(C(=O)O)c1 (configuration not stated),inactive,–
Cc1nc(N(C)C)nc(OC(=O)N(C)C)c1C,inactive,–
CC(C)N1C(=O)N(c2ccccc2)CSC1=NC(C)(C)C,inactive,–
Clc1cccc(C(Cl)(Cl)Cl)n1,inactive,–
CC1(C)CON(Cc2ccccc2Cl)C1=O,inactive,–
CN/C(=N\[N+](=O)[O-])NCc1cnc(Cl)s1,inactive,–
Cc1ccc(N=CN(C)C=Nc2ccc(C)cc2C)c(C)c1,inactive,–
CCN(CC)c1nc(C)cc(OP(=S)(OC)OC)n1,inactive,–

Structure (SMILES),outcome,AC50
COCC(C)N(C(=O)CCl)c1c(C)csc1C (configuration not stated),inactive,–
CCOc1nc(C(Cl)(Cl)Cl)ns1,–,1.06 µM (active)
CCC(C)n1c(=O)[nH]c(C)c(Br)c1=O (configuration not stated),inactive,–
Nc1cnn(-c2ccccc2)c(=O)c1Cl,inactive,–
N#Cc1c(Cl)cccc1Cl,inactive,–
CCN(CC)C(=O)C(C)Oc1cccc2ccccc12 (configuration not stated),inactive,–
CC1(C)C(C(=O)OC(C#N)c2cccc(Oc3ccccc3)c2)C1(C)C (configuration not stated),inactive,–
CC(C)Nc1nc(Cl)nc(NC(C)C)n1,inactive,–
N#Cc1c[nH]cc1-c1cccc2c1OC(F)(F)O2,inactive,–
Cn1c(-c2ccccc2)cc(-c2ccccc2)[n+]1C,–,82.1 µM (active)
CCCN(CC)CC1COC2(CCC(C(C)(C)C)CC2)O1 (configuration not stated),inactive,–
CCNP(=S)(OC)O/C(C)=C/C(=O)OC(C)C (configuration not stated),inactive,–
CS(=O)(=O)c1ccc(C(=O)C2C(=O)CCCC2=O)c([N+](=O)[O-])c1,inactive,–
COP(=S)(OC)Oc1ccc([N+](=O)[O-])c(C)c1,inactive,–
COC(=O)NC(=S)Nc1ccccc1NC(=S)NC(=O)OC,inactive,–
COc1cc(Cl)c(OC)cc1Cl,inactive,–
CC(C)(C)C(=O)C(Oc1ccc(Cl)cc1)n1cncn1 (configuration not stated),inactive,–
CCCCOCN(C(=O)CCl)c1c(CC)cccc1CC,inactive,–

# Read-out: BCL2L11 (gene 10018)
# Test: LTEA_HepaRG_BCL2L11: Life Technologies and Expression Analysis (LTEA) Assay for Bcl-2 (BCL2L11) gene using HepaRG (AID 2283473)
# Conditions: mRNA level, 48 h; actives raise or lower the signal
# In short: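 Differentiated human HepaRG cells were exposed 48 h in serum-free induction medium to eight half-log concentrations up to 100 uM in 0.5% DMSO, in duplicate. BCL2L11 mRNA was quantified by TaqMan qRT-PCR, normalized to ACTB, GAPDH and POLR2A; induction or repression fitted versus DMSO.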
Structure (SMILES),outcome,AC50
CCCCC(O)(Cn1cncn1)c1ccc(Cl)cc1Cl (configuration not stated),inactive,–
CC(C)N1C(=O)c2ccccc2NS1(=O)=O,inactive,–
O=C(Nc1ccccc1-c1ccc(Cl)cc1)c1cccnc1Cl,inactive,–
N#CN=C1SCCN1Cc1ccc(Cl)nc1,inactive,–
CCNC(=O)NC(=O)C(C#N)=NOC,inactive,–
Cc1c(COC(=O)[C@@H]2[C@H](/C=C(\Cl)C(F)(F)F)C2(C)C)cccc1-c1ccccc1,inactive,–
C=C(C)CN(CC)c1c([N+](=O)[O-])cc(C(F)(F)F)cc1[N+](=O)[O-],inactive,–
CC(C)C1(C)N=C(c2ncccc2C(=O)O)NC1=O (configuration not stated),inactive,–
CCCC(=NOCC)C1=C(O)CC(CC(C)SCC)CC1=O (configuration not stated),inactive,–
O=C1C2CC=CCC2C(=O)N1SC(Cl)(Cl)Cl (configuration not stated),inactive,–
COCc1cnc(C2=NC(C)(C(C)C)C(=O)N2)c(C(=O)O)c1 (configuration not stated),inactive,–
Cc1nc(N(C)C)nc(OC(=O)N(C)C)c1C,inactive,–
CC(C)N1C(=O)N(c2ccccc2)CSC1=NC(C)(C)C,inactive,–
Clc1cccc(C(Cl)(Cl)Cl)n1,inactive,–
CC1(C)CON(Cc2ccccc2Cl)C1=O,inactive,–
CN/C(=N\[N+](=O)[O-])NCc1cnc(Cl)s1,inactive,–
Cc1ccc(N=CN(C)C=Nc2ccc(C)cc2C)c(C)c1,inactive,–
CCN(CC)c1nc(C)cc(OP(=S)(OC)OC)n1,inactive,–

Structure (SMILES),outcome,AC50
COCC(C)N(C(=O)CCl)c1c(C)csc1C (configuration not stated),inactive,–
CCOc1nc(C(Cl)(Cl)Cl)ns1,–,0.862 µM (active)
CCC(C)n1c(=O)[nH]c(C)c(Br)c1=O (configuration not stated),–,20.7 µM (active)
Nc1cnn(-c2ccccc2)c(=O)c1Cl,inactive,–
N#Cc1c(Cl)cccc1Cl,inactive,–
CCN(CC)C(=O)C(C)Oc1cccc2ccccc12 (configuration not stated),inactive,–
CC1(C)C(C(=O)OC(C#N)c2cccc(Oc3ccccc3)c2)C1(C)C (configuration not stated),inactive,–
CC(C)Nc1nc(Cl)nc(NC(C)C)n1,inactive,–
N#Cc1c[nH]cc1-c1cccc2c1OC(F)(F)O2,–,20.9 µM (active)
Cn1c(-c2ccccc2)cc(-c2ccccc2)[n+]1C,inactive,–
CCCN(CC)CC1COC2(CCC(C(C)(C)C)CC2)O1 (configuration not stated),inactive,–
CCNP(=S)(OC)O/C(C)=C/C(=O)OC(C)C (configuration not stated),inactive,–
CS(=O)(=O)c1ccc(C(=O)C2C(=O)CCCC2=O)c([N+](=O)[O-])c1,inactive,–
COP(=S)(OC)Oc1ccc([N+](=O)[O-])c(C)c1,inactive,–
COC(=O)NC(=S)Nc1ccccc1NC(=S)NC(=O)OC,inactive,–
COc1cc(Cl)c(OC)cc1Cl,inactive,–
CC(C)(C)C(=O)C(Oc1ccc(Cl)cc1)n1cncn1 (configuration not stated),inactive,–
CCCCOCN(C(=O)CCl)c1c(CC)cccc1CC,inactive,–
